# Test results published in PubChem BioAssay.
# Several values for one entry are separate records, joined by “and”; a condition that tells them apart may be missing. Equal values may be shown once. Values without a mark were called inactive. Activity calls are given as the source filed them. Rule as the data show it, unless noted: active = nuclear beta-catenin stimulation mostly above about 4.2% (no sharp cut-off); inactive = mostly below about 10%.
# Test system: Neuropilin-2 / VEGF-C interaction (human)
# Test: small molecules blocking Neuropilin-2/VEGF-C interaction – biochemical, microplate binding format, z-score (AID 743281; call rule not given here)
# Details: microplate NRP2/VEGF-C binding assay; hits give low values
row,Structure (SMILES),z-score
1,CCCCCCNC(=O)n1cc(F)c(=O)[nH]c1=O,0.686
2,Cc1ncc([N+](=O)[O-])n1CC(C)O (stereo unspecified),0.376
3,N[C@@H](C(=O)N[C@@H]1C(=O)N2C(C(=O)O)=C(Cl)CS[C@H]12)c1ccccc1,-0.232
4,OCCN1CCN(CCCN2c3ccccc3Sc3ccc(C(F)(F)F)cc32)CC1,0.247
5,COc1cc2nc(N(C)CCCNC(=O)C3CCCO3)nc(N)c2cc1OC (stereo unspecified),-0.33
6,CN(C)CCc1c[nH]c2ccc(C[C@H]3COC(=O)N3)cc12,-0.511
7,CN[C@H]1CC[C@@H](c2ccc(Cl)c(Cl)c2)c2ccccc21,-0.0357
8,C/C=C/C(=O)N(CC)c1ccccc1C,-0.426
9,NC(=O)N1c2ccccc2CC(=O)c2ccccc21,0.598
10,CN(CCOc1ccc(CC2SC(=O)NC2=O)cc1)c1ccccn1 (stereo unspecified),0.0365 and -0.614
11,CCn1cc(C(=O)O)c(=O)c2cc(F)c(N3CCN(C)CC3)cc21,-1.05
12,CN1CCCC(n2nc(Cc3ccc(Cl)cc3)c3ccccc3c2=O)CC1 (stereo unspecified),0.519

# Test system: not listed separately
# Test: Wnt pathway potentiators raising nuclear beta-catenin – imaging, WNT3A-conditioned medium, mouse C2C12, NPC library, primary screen (AID 1117326); also: reference of the scale not given here
# Details: at 10 µM, hits give high values
row,Structure (SMILES),nuclear beta-catenin stimulation
1,O=c1[nH]cc(F)c(=O)[nH]1,6.3%
2,CCc1nc(N)nc(N)c1-c1ccc(Cl)cc1,72.4% (active)
3,CCc1cccc2c3c([nH]c12)C(CC)(CC(=O)O)OCC3 (stereo unspecified),0.9%
4,Nc1ncn([C@@H]2O[C@H](CO)[C@@H](O)[C@H]2O)c(=O)n1,21.7%
5,Cc1ccccc1C(OCCN(C)C)c1ccccc1 (stereo unspecified),0.6%
6,Cc1ccc(C)c(OCCCC(C)(C)C(=O)O)c1,1.3%
7,NC(=O)c1cnccn1,-0.1%
8,CCCCCCNC(=O)n1cc(F)c(=O)[nH]c1=O,41.7% (active)
9,COC1=CC(=O)C[C@@H](C)[C@]12Oc1c(Cl)c(OC)cc(OC)c1C2=O,1.9%
10,Cc1ncc([N+](=O)[O-])n1CC(C)O (stereo unspecified),3.5%
11,N[C@@H](C(=O)N[C@@H]1C(=O)N2C(C(=O)O)=C(Cl)CS[C@H]12)c1ccccc1,0.3%
12,CO[C@@]1(NC(=O)Cc2cccs2)C(=O)N2C(C(=O)O)=C(COC(N)=O)CS[C@@H]21,-1.4%
13,OCCN1CCN(CCCN2c3ccccc3Sc3ccc(C(F)(F)F)cc32)CC1,39.2%
14,CN(C)CCOC(c1ccc(Cl)cc1)c1ccccn1 (stereo unspecified),0.9%
15,Cc1onc(-c2c(Cl)cccc2Cl)c1C(=O)N[C@@H]1C(=O)N2[C@@H]1SC(C)(C)[C@@H]2C(=O)O,1.5%
16,COc1cc2nc(N(C)CCCNC(=O)C3CCCO3)nc(N)c2cc1OC (stereo unspecified),1.8%
17,NS(=O)(=O)c1cc(C2(O)NC(=O)c3ccccc32)ccc1Cl (stereo unspecified),2.1%
18,CN(C)CCc1c[nH]c2ccc(C[C@H]3COC(=O)N3)cc12,0.3%
19,Cc1ccc(-c2cc(C(F)(F)F)nn2-c2ccc(S(N)(=O)=O)cc2)cc1,8.6%
20,CN[C@H]1CC[C@@H](c2ccc(Cl)c(Cl)c2)c2ccccc21,6.5%

row,Structure (SMILES),nuclear beta-catenin stimulation
1,O=S(=O)(O)CCS,1.9%
2,C/C=C/C(=O)N(CC)c1ccccc1C,1.7%
3,COc1ccc(OC)c(C(O)CNC(=O)CN)c1 (stereo unspecified),3.8%
4,Cn1cnc([N+](=O)[O-])c1Sc1ncnc2nc[nH]c12,1.2%
5,c1ccc2[nH]c(-c3cscn3)nc2c1,1.5%
6,CCCNCC(O)COc1ccccc1C(=O)CCc1ccccc1 (stereo unspecified),0.3%
7,NC(=O)N1c2ccccc2CC(=O)c2ccccc21,5.2%
8,Cc1cn([C@H]2C[C@H](N=[N+]=[N-])[C@@H](CO)O2)c(=O)[nH]c1=O,1.2%
9,CN(CCOc1ccc(CC2SC(=O)NC2=O)cc1)c1ccccn1 (stereo unspecified),4.7%
10,COc1ccccc1OCC(O)COC(N)=O (stereo unspecified),-2.7%
11,OC(CCN1CCCC1)(c1ccccc1)C1CCCCC1 (stereo unspecified),4.7%
12,O=C1C(CCS(=O)c2ccccc2)C(=O)N(c2ccccc2)N1c1ccccc1 (stereo unspecified),0.9%
13,COC(=O)Nc1nc2ccc(C(=O)c3ccccc3)cc2[nH]1,78.6% (active)
14,CCn1cc(C(=O)O)c(=O)c2cc(F)c(N3CCN(C)CC3)cc21,3.6%
15,CN1CCCC(n2nc(Cc3ccc(Cl)cc3)c3ccccc3c2=O)CC1 (stereo unspecified),1.5%
16,NCc1ccc(S(N)(=O)=O)cc1,0.8%
17,Clc1ccc2c(c1)C(N1CCNCC1)=Nc1ccccc1O2,0.3%
18,CC(C)(C)NCC(O)COc1cccc2c1C[C@H](O)[C@H](O)C2 (stereo partly specified),1.8%
19,NS(=O)(=O)c1cc2c(cc1Cl)NC=NS2(=O)=O,-0.3%
